NIH3T3 tox – NIH 3T3 cell cytotoxicity. NIH 3T3 viability, CellTiter-Glo ATP luminescence, 48-72 h. Potency, µM (highest dose often 96.7 µM), for inactives: top-dose activity change, negative = cytotoxicity, usual class: inhibitors. 94,000 tested, 4.3% active. AID 1345082; also: % is scaled to controls: 0 for no effect and ±100 for the full control effect; nearly all actives have a fitted effect of over 55% in size
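Viability of NIH 3T3 cells after 48 or 72 hr compound treatment at 37 °C was assessed by CellTiter-Glo, with luminescence imaged following a 10 min room-temperature step.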
HEK293 tox – kills HEK 293 cells; HEK 293 viability, ATP luminescence (CellTiter-Glo), 48-72 h; Potency, µM (top dose mostly 115 µM), for the others: at the top dose activity change, negative = cytotoxicity, usual class: inhibitors; 94,000 tested, 6.6% active; AID 1345083; also: % is scaled to controls: 0 for no effect and ±100 for the full control effect; nearly all actives have a fitted effect of over 60% in size
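Read-out: CellTiter-Glo ATP luminescence. Cells: HEK 293, 250 cells/well. Exposure: 48 or 72 hr, 37 degree Celsius.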
SNCA expr inhib – inhibitors of alpha-synuclein (SNCA) gene expression; Potency, µM (top dose mostly 57.2 µM), for inactives: at the highest dose activity change, negative = inhibition, usual class: inhibitors; 140,000 tested, 0.17% active; HEK-293 SNCA-luciferase knock-in, luminescence, 24 h;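 also: plate controls were DMSO cells for no effect and cell-free wells for full effect; nearly all actives have a fitted effect of over 45% in size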
HEK293 viab – reduces viability of HEK-293 SNCA reporter cells; HEK-293-SNCA-luc viability, GF-AFC fluorescence, 24 h; AID 1671193; Potency, µM (top dose mostly 57.1 µM), for the others: top-dose activity change, negative = cytotoxicity, usual class: cytotoxic; 150,000 tested, 0.12% active;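 also: 0% = DMSO-treated cells and -100% = medium-only wells without cells; nearly all actives have a fitted effect of over 30% in size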
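Cytotoxicity counterscreen: after 24 h compound treatment of genome-edited SNCA-luciferase HEK-293 cells, live-cell protease substrate GF-AFC read by fluorescence after 30 min; activity scaled between DMSO (0%) and medium-only (-100%), curves Hill-fitted.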
Luciferase inh – inhibitors of firefly (Photinus pyralis) luciferase; P08659; purified P. pyralis luciferase, luminescence, biochemical; Potency, µM (highest dose often 115 µM), most hits filed as inhibitors; 76,000 tested, 2.5% active; AID 1347043; also: % is scaled to controls: 0 for no effect and ±100 for the full control effect; nearly all actives have a fitted effect of over 65% in size
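FLuc 10nM, D-luciferin 10uM, ATP 10uM, Mg acetate 10mM, Tris acetate pH 7.5, Tween/BSA; cpd qHTS; enzyme added last; CCD luminescence.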
NPR1 antag – antagonists of human natriuretic peptide receptor Npr1; P16066; HEK293 hNpr1 GloSensor cGMP, ANP-stimulated luminescence; Potency, µM (titrated, usually from 46.3 µM), for the others: at the highest dose activity change, negative = inhibition, usual class: inhibitors; 76,000 tested, 1.6% active; AID 1347048; calls by dose curve; also: % is scaled to controls: 0 for no effect and ±100 for the full control effect; nearly all actives have a fitted effect of over 60% in size
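HEK293 cells stably expressing human Npr1 and cGMP GloSensor pGS-40F, loaded 2 h with 2% GloSensor reagent, given compound 30 min at room temperature. Luminescence read before and 20 min after 0.1 nM hNppA.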
NPR1 antag cnf – confirmation of human Npr1 natriuretic peptide receptor antagonists; 1,400 tested, 76% active; Potency, µM (titrated, usually from 57.6 µM), inactives show at the highest dose activity change, negative = inhibition, most hits filed as inhibitors; HEK293 hNpr1 cGMP GloSensor luminescence, ANP-stimulated; shares compounds with NPR1 antag; AID 1347044; calls by dose curve; also: nearly all actives have a fitted effect of over 70% in size
NPR2 antag – hNpr2 antagonism, selectivity versus Npr1. shares compounds with NPR1 antag. HEK293 hNpr2 GloSensor cGMP luminescence, CNP-stimulated. Potency, µM (top dose mostly 57.6 µM), without a hit: at the highest dose activity change, negative = inhibition, usual class: inhibitors. 1,400 tested, 67% active. AID 1347046; calls by dose curve; also: nearly all actives have a fitted effect of over 70% in size
Target sequence (P20594 whole entry, looked up): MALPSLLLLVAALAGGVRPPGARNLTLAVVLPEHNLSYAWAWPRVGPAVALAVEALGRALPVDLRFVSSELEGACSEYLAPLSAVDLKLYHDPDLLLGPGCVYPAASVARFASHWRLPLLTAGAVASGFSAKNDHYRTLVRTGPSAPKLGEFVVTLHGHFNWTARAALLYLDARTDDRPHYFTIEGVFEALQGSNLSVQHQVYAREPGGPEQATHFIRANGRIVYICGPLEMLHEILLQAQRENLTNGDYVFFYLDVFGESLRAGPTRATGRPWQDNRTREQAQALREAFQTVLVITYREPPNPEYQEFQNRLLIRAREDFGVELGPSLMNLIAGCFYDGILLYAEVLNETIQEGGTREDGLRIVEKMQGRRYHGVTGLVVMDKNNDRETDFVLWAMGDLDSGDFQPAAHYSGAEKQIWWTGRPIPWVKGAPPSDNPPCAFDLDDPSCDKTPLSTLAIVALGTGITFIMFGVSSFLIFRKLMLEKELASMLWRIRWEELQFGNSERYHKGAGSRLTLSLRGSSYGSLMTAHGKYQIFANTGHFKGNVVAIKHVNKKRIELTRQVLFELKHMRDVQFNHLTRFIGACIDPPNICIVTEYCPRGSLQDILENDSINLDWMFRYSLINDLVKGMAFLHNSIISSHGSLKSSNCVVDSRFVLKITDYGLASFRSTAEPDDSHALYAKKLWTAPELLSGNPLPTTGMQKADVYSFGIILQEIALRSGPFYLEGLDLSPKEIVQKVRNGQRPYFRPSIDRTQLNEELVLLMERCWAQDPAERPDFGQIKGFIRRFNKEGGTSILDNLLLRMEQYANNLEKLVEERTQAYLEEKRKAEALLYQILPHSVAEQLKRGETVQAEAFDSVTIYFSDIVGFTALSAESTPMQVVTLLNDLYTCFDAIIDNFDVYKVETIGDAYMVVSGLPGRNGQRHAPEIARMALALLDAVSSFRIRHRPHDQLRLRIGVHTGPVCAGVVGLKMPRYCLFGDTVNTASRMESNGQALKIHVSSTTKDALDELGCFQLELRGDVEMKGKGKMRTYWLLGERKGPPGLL
FLuc inh counter – inhibits firefly luciferase, false Npr1 antagonist flag; Potency, µM (top dose mostly 57.6 µM), inactives show top-dose activity change, negative = inhibition, usual class: inhibitors; 1,400 tested, 0.7% active; purified FLuc enzyme, luminescence, Km substrate; shares compounds with NPR1 antag; also: 0% is about no effect
GloSensor ctrl – reduces cGMP signal in GloSensor control cells; HEK293 GloSensor cGMP, SNP-stimulated, luminescence; AID 1347051; shares compounds with NPR1 antag; 1,400 tested, 69% active; Potency, µM (titrated, usually from 57.6 µM), for inactives: top-dose activity change, negative = inhibition, most hits filed as inhibitors; calls by dose curve; also: % is scaled to controls: 0 for no effect and ±100 for the full control effect; nearly all actives have a fitted effect of over 70% in size
Numbers without * were called inactive; i = inactive; u = inconclusive; x = no result given; [ ] = another dose, or the depositor's remark. In the library only some 7.4% were active in any assay of this set; here they are far more common. Unless noted, calls follow the shape of the dose curve; as a rule, active = well fitted curve in the direction sought with a large enough effect; inconclusive = small, poorly fitted or top-dose-only effect, or another doubt; inactive = no such curve, though single readings can be large; an effect the other way counts as inactive or inconclusive. Potency is read from the fitted curve at half-maximal effect.

SMILES	NIH3T3 tox	HEK293 tox	SNCA expr inhib	HEK293 viab	Luciferase inh	NPR1 antag	NPR1 antag cnf	NPR2 antag	FLuc inh counter	GloSensor ctrl
Cc1cccc2c1nc1n2[C@@H](CNCc2ccccc2)COC1	u	u	4.5%[87.6 µM]	-8.9%[87.6 µM]	i	20µM*	31.4µM*	31.4µM*	3.0%[86.2 µM]	22.2µM*
COc1ccc(C(=O)N2CCN(C(=O)c3nnn4c3COC(c3ccc(Cl)cc3)C4)CC2)cc1F (stereo not given)	-31.3%	u	18.2%	-3.5%	i	u	24.3µM*	27.3µM*	1.2%	21.7µM*
c1ccc(-c2ccc3ncc(Nc4ccccn4)n3n2)cc1	u	u	48.4%[87.6 µM]	-11.7%[87.6 µM]	i	-23.5%[70.6 µM]	x	x	x	x
O=C(CCC1CCCN(S(=O)(=O)c2cccc(F)c2)C1)NC1CCCCC1 (stereo not given)	u	u	-16.6%	-17.8%	i	15.8µM*	27.3µM*	24.3µM*	0.0%	24.3µM*
Cc1cc(=O)n(CC(=O)NCCCc2ccccc2)c(N2CCc3ccccc3C2)n1	u	44.7µM*	u	-3.0%	i	u	u	u	0.0%	-24.1%
O=C(c1ccc(F)cc1F)N1CCC2(CC1)N=C(c1ccc(Br)cc1)NO2	u	u	15.3%	8.0%	i	11.2µM*	17.2µM*	15.3µM*	-1.9%	12.2µM*
O=C(NCCc1ccccc1)c1cc2n(n1)CC(c1ccc(Cl)cc1)OC2 (stereo not given)	u	u	3.2%	-0.2%	i	u	u	u	-3.7%	u
Cc1cn(CC(=O)N2CC[C@@](C)(O)[C@@H](Cc3ccccc3)C2)c(=O)[nH]c1=O	i	-6.7%	5.2%	10.3%	i	5.5%	x	x	x	x
COc1cc2c(cc1CNC(=O)C1CC(=O)N(Cc3cccnc3)C1)CCC2 (stereo not given)	-33.4%	-17.4%	3.4%	4.9%	i	3.7%	x	x	x	x
COCCNc1ncc(-c2ccc(O)cc2)c2c1OCC2	u	-26.0%[230 µM]	161.8%[87.6 µM]	-1.4%[87.6 µM]	i	5.8%[70.6 µM]	x	x	x	x
CN(C)c1ccc(CN2CCn3c(nn(-c4ccc([N+](=O)[O-])cc4)c3=O)C2)cc1	u	31.6µM*	6.1%	8.3%	i	11.2µM*	17.2µM*	19.3µM*	2.7%[86.2 µM]	13.7µM*
CCc1ccc(NC(=O)c2cc(S(=O)(=O)N3CCCCC3)c[nH]2)cc1	x	x	-18.8%	7.3%	x	x	x	x	x	x
COc1ccc(C(=O)N2CCC3(C2)C(=O)N(Cc2ccccc2)c2ccccc23)cc1 (stereo not given)	u	u	u	11.2µM*	i	5.01µM*	17.2µM*	17.2µM*	-1.1%	10.9µM*
CSCc1nc(CNc2nc(C3CCCC3)nc3c2cnn3C)cs1	u	25.1µM*	-9.7%	-19.2%	i	8.91µM*	15.3µM*	19.3µM*	-0.2%	12.2µM*
Cc1nn2c(c1-c1ccccc1-c1ccccc1)N(C(=O)Cc1ccc3c(c1)OCO3)CCC2	u	u	u	-8.2%	i	-30.0%	x	x	x	x
Cc1ccc(C(=O)N[C@H]2CO[C@H]3[C@@H]2OC[C@@H]3Nc2nccc(-c3ccc(-c4ccccc4)cc3)n2)cc1	-26.9%	12.6µM*	u	-7.9%	i	u	u	-24.5%	-13.6%	-26.9%
COC(=O)C(NC(=O)CCc1c(C)nc2cc(-c3cccc(F)c3)nn2c1C)C(C)C (stereo not given)	x	x	u	2.0%	x	x	x	x	x	x
CC(C)(Oc1nn(Cc2cccc(Cl)c2)c2ccccc12)C(=O)NCC1CCOCC1	u	u	-24.5%	-21.5%	i	u	x	x	x	x
O=C(Nc1cccnc1)c1cc(-c2ccccc2F)cc2c1OCCN2Cc1cccnc1	39.8µM*	u	u	u	i	u	u	31.4µM*	-15.7%[86.2 µM]	-5.5%[86.2 µM]
COc1cccc(-c2noc(CC3CCN(C(=O)c4ccc(N(C)C)cc4)CC3)n2)c1	-16.8%	u	2.7%	7.0%	i	10µM*	13.7µM*	15.3µM*	-18.5%	10.9µM*
Cc1ccccc1C(=O)N1CCN(C(=O)c2nnn3c2COC(c2ccc(Cl)cc2)C3)CC1 (stereo not given)	u	u	-22.7%	-17.4%	i	u	27.3µM*	u	1.0%	u
CCNC(=O)O[C@@H]1CO[C@H]2[C@@H]1OC[C@@H]2Nc1nccc(-c2ccc(-c3ccccc3)cc2)n1	u	10µM*	-20.6%	-25.2%	i	6.31µM*	6.85µM*	13.7µM*	0.4%	9.68µM*
Cc1ccc(NC(=O)c2cc3n(n2)CC(c2ccc(Cl)cc2)OC3)c(Cl)c1 (stereo not given)	-16.0%	u	35.8%	7.0%	i	-25.0%	x	x	x	x
CCn1nccc1C(=O)NCCC1CCN(C(=O)Nc2ccccc2F)CC1	-7.5%	2.6%	-4.1%	4.7%	i	1.1%	x	x	x	x
CCNC(=O)N1CCC(Cc2ccc(C(N)=O)cc2)CC1	3.2%	i	17.4%	6.9%	i	17.0%	x	x	x	x
O=C(c1cccc(F)c1)N1CCC[C@H]1c1nc(-c2ccccc2)no1	-19.1%	u	u	-25.7%	i	-4.2%	x	x	x	x
COc1c[nH]c(CN2CCCC(Nc3ccc(C(C)C)cc3)C2)cc1=O (stereo not given)	u	u	18.5%	2.1%	i	u	21.7µM*	19.3µM*	-1.3%	21.7µM*
O=C(NCCc1ccccc1)C1CCN(C(=O)c2ccc(-c3cccs3)cc2)CC1	-23.8%	-22.5%	x	x	x	x	x	x	x	x

High-throughput results as filed in PubChem.
